The supplement of paper PMC6555819

How the values were obtained:
Assay in all cases: PBM binding z-score (relative to random genomic background probes); higher = stronger binding; sequences stand for … in GC…GCGATTGACAGCGTAGAATGAAGG
[1] = tested on: FXR:RXRa (NR concentration 270 nM, RXRa partner concentration 90 nM)
Outline: (§1)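 Ligand-free nuclear receptor dimers were bound for 1 h to custom Agilent 4×180K protein-binding microarrays. Detection used antibodies against each partner (one per run). Binding z-scores rest on regression-normalized fluorescence, with random background probes as the reference.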

[2] = tested on: LXRa:RXRa (NR concentration 270 nM, RXRa partner concentration 90 nM)
Outline: as §1

[3] = tested on: LXRa homodimer (NR concentration 270 nM)
Outline: as §1

[4] = tested on: LXRb:RXRa (NR concentration 270 nM, RXRa partner concentration 90 nM)
Outline: as §1

[5] = tested on: LXRb homodimer (NR concentration 270 nM)
Outline: as §1

[6] = tested on: PPARa:RXRa (NR concentration 270 nM, RXRa partner concentration 90 nM)
Outline: as §1

[7] = tested on: PPARg:RXRa (NR concentration 180 nM, RXRa partner concentration 90 nM)
Outline: as §1

[8] = tested on: PPARg:RXRa 270nM:90nM, anti-RXR (NR concentration 270 nM, RXRa partner concentration 90 nM)
Outline: as §1

[9] = tested on: PPARg:RXRa 30nM:10nM, anti-RXR (NR concentration 30 nM, RXRa partner concentration 10 nM)
Outline: as §1

[10] = tested on: PPARg:RXRa 90nM:30nM, anti-RXR (NR concentration 90 nM, RXRa partner concentration 30 nM)
Outline: as §1

[11] = tested on: PPARg:RXRa DBDmut IVT, anti-RXR (DBD mutation: RXRa K156A/R161A, NR concentration 270 nM, RXRa partner concentration 90 nM)
Outline: as §1

[12] = tested on: PPARg:RXRa IVT, anti-PPARg (NR concentration 270 nM, RXRa partner concentration 90 nM)
Outline: as §1

[13] = tested on: PPARg DBDmut:RXRa IVT, anti-PPARg (DBD mutation: PPARg1 K132A/R137A, NR concentration 270 nM, RXRa partner concentration 90 nM)
Outline: as §1

[14] = tested on: PPARg DBDmut IVT, anti-PPARg (DBD mutation: PPARg1 K132A/R137A, NR concentration 270 nM)
Outline: as §1

[15] = tested on: PPARg homodimer (NR concentration 180 nM)
Outline: as §1

[16] = tested on: PXR:RXRa (NR concentration 270 nM, RXRa partner concentration 90 nM)
Outline: as §1

[17] = tested on: PXR homodimer (NR concentration 270 nM)
Outline: as §1

[18] = tested on: RARa:RXR (NR concentration 270 nM, RXRa partner concentration 90 nM)
Outline: as §1

[19] = tested on: RARa homodimer (NR concentration 270 nM)
Outline: as §1

[20] = tested on: RARb:RXRa (NR concentration 270 nM, RXRa partner concentration 90 nM)
Outline: as §1

Row | Sequence | PBM binding z-score [1] | PBM binding z-score [2] | PBM binding z-score [3] | PBM binding z-score [4] | PBM binding z-score [5] | PBM binding z-score [6] | PBM binding z-score [7] | PBM binding z-score [8] | PBM binding z-score [9] | PBM binding z-score [10] | PBM binding z-score [11] | PBM binding z-score [12] | PBM binding z-score [13] | PBM binding z-score [14] | PBM binding z-score [15] | PBM binding z-score [16] | PBM binding z-score [17] | PBM binding z-score [18] | PBM binding z-score [19] | PBM binding z-score [20]
1 | AGAATGAGGTTATACGTAGCTCAGGGAAGAAAGT | 1.61 | 1.23 | -0.204 | 1.05 | -0.347 | 2.86 | 1.46 | 1.95 | 0.439 | 1.23 | 3.72 | 1.8 | 0.808 | 0.83 | 0.431 | 0.653 | 0.0212 | 1.15 | 0.35 | 1.11
2 | AGAACGAGGTTATACGTAGATCAGGGAAGAAAGT | 1.59 | 1.47 | 0.0402 | 1.32 | -0.361 | 2.78 | 1.58 | 1.39 | 0.732 | 1 | 2.22 | 1.34 | 0.863 | 0.661 | 0.41 | 0.761 | 0.521 | 1.27 | 0.483 | 1.27
3 | TCTTGTAGATCAAGCAGTTTAAGAAAGCCTGAGT | 0.227 | 0.026 | -0.29 | 0.14 | -0.263 | 0.321 | -0.75 | 1.11 | 2.54 | 2.03 | 1.32 | 0.194 | 0.902 | -0.105 | -0.414 | 0.133 | -0.14 | 0.0935 | -0.0919 | -0.137
4 | AGAATGAGGTTATACTTAGATCAGGGAAGAAAGT | 1.79 | 1.76 | 0.275 | 1.58 | 0.388 | 2.68 | 1.83 | 1.44 | 0.605 | 1.17 | 2.72 | 2.03 | 1.21 | 1 | 1.21 | 1.02 | 0.666 | 1.38 | 1.18 | 1.3
5 | AGAATGAGGTTAAGATCAGGAAAACAGAATACAT | 2.16 | 1.98 | -0.0642 | 1.77 | -0.122 | 3.76 | 2.48 | 2.46 | 1.03 | 1.72 | 2.5 | 2.67 | 1.33 | 0.813 | 0.0242 | 1.08 | 0.189 | 1.93 | 0.732 | 1.9
6 | ATCTCTAGGTAAAAGTTCAGGGAATCCCGAGGAT | 1.28 | 1.71 | 1.26 | 1.12 | 1.04 | 4.42 | 8.19 | 7.53 | 7.81 | 8.27 | 2.01 | 3.72 | 1.02 | 1.51 | 1.25 | 1.96 | 1.15 | 2.06 | 1.33 | 2.62
7 | CCTATTAGTTGACCATAAGGCCAACCGAAGCTCG | 0.949 | 0.37 | 0.825 | 0.782 | 0.89 | 0.392 | 0.405 | 0.45 | 0.0484 | 0.551 | 0.55 | 0.487 | 0.478 | 0.312 | 1.95 | 0.947 | 1.1 | 0.845 | 1.87 | 1.34
8 | CCTTACGGGTCACTGGCAGGTTATAGCATTTGGA | 5.13 | 4.36 | 0.174 | 3.52 | -0.315 | 5.15 | 4.06 | 4.83 | 1.9 | 3.26 | 2.85 | 3.68 | 0.22 | 1.16 | 3.67 | 4.02 | 0.0403 | 5.02 | 0.895 | 3.99
9 | TCTCGCAGGACACGAAGGTCAGAGCTTTCCAGAG | 1.36 | 1.16 | 0.275 | 1.43 | -0.948 | 1.92 | 0.556 | 1.75 | 1.75 | 1.74 | 1.49 | 0.67 | -1.01 | -1.42 | 0.787 | 1.44 | -0.0691 | 1.81 | -0.422 | 2.74
10 | TGTCAAAGTTCAAAGGTAACTTAAGTATCCACAC | 7.43 | 6.57 | 4.91 | 5.29 | 1.88 | 5.97 | 9.03 | 7.64 | 5.83 | 7.46 | 0.229 | 4.39 | 1.49 | 1.25 | 2.75 | 5.84 | 3.49 | 6.36 | 1.36 | 5.23
11 | CAGCCTAGGTCAGAGCCAGTATAGGAGGAACGTT | 1.65 | 0.992 | -0.0153 | 0.607 | -0.514 | 1.69 | 0.786 | 0.566 | -0.211 | 0.234 | 1.93 | 1.53 | -0.412 | -1 | 0.951 | 0.261 | -0.164 | 0.723 | 0.33 | 3.08
12 | CCTGCAAGGTCATGGTCAGCTAATCTACAGTATG | 6.95 | 5.02 | 0.64 | 4.16 | 0.00573 | 5.68 | 4.66 | 5.14 | 2.07 | 3.51 | 2.84 | 3.3 | 1.03 | 1.64 | 3.29 | 4.62 | 0.377 | 5.57 | 1.03 | 5.04
13 | GCTAGCAGGCCATTTGGGTCACCCAATGACGGGC | 0.339 | -0.142 | -0.557 | 0.0231 | -1.02 | 1.67 | 0.947 | 0.784 | -0.28 | 0.167 | 1.07 | 2.71 | -0.843 | -0.885 | -0.136 | 0.692 | 0.0143 | 1.02 | -0.844 | 1.62
14 | CGTCCAAGGTCATAGGAGGTCAGTCAAGACAGAT | 7.64 | 7.59 | 5.22 | 6.59 | 0.88 | 5.87 | 5.47 | 5.75 | 2.45 | 4.47 | 3.31 | 4.37 | 0.231 | 0.0229 | 4.04 | 6.74 | 4.16 | 5.99 | 1.15 | 5.37
15 | TCATATAGGTAAACAGGCGAAAGTCCGTAAGTTA | 0.58 | 0.715 | 0.0889 | 0.816 | -0.0877 | 1.56 | 1.45 | 2.91 | 3.94 | 3.3 | 4.24 | 2.83 | 0.751 | 0.916 | 1.19 | 0.767 | 0.508 | 1.04 | 0.681 | 0.356
